Data on nine compounds can be found in PubChem BioAssay (Tox21).

Molecules are shown by their SMILES. “And” between values parts separate entries of the source, which are not always exact repeats. Equal entries are not always repeated. Results filed as inconclusive are left out. The source made the active and inactive calls. Unless noted, the call rests on the fitted dose curve; in most records, active means well fitted curve in the direction sought with a large enough effect in the repeat runs; inconclusive means weak or mixed curves; inactive means no such curve, though single readings can be large; an effect the other way counts as inactive or inconclusive.

A short description of assay [1]: qHTS assay for small molecule agonists of the p53 signaling pathway (AID 651631; calls by dose curve; further: nearly all actives have a fitted effect of over 15% in size; further: potency means the concentration at half of the fitted maximal effect). Summed up:
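Fluorescence intensity from cleaved LiveBLAzer B/G substrate (2 h, room temperature) served as the signal. Beforehand, HCT-116 reporter cells bearing p53 response elements were treated 16 h at 37 °C with DMSO-dissolved compounds.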
A general note: qHTS replaces the single test concentration by a dilution series.

Assay [2] in a line: qHTS assay for small molecule agonists of the p53 signaling pathway - cell viability (AID 651633; calls by dose curve; further: nearly all actives have a fitted effect of over 30% in size; further: potency means the concentration at half of the fitted maximal effect). Summed up:
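p53RE-bla cells, seeded at 4,000 per well and rested 5 h at 37 C/5% CO2, received compounds in DMSO for 16 h at 37 C. CellTiter-Glo was then added, and luminescence was read after 30 min at room temperature to gauge cytotoxicity.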

Assay [3] in a line: qHTS assay for small molecules that induce genotoxicity in human embryonic kidney cells expressing luciferase-tagged ATAD5 - cell viability (AID 651634; calls by dose curve; further: nearly all actives have a fitted effect of over 25% in size). The gist of the method: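 Cells (HEK293T, luciferase-tagged ATAD5) are seeded at 2,000 per well, dosed with compound or DMSO vehicle, and incubated 15.5 hr at 37C and 5% CO2. CellTiter-Fluor is added for 30 min before fluorescence is measured.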

Assay [4] in a line: qHTS assay for small molecule disruptors of the mitochondrial membrane potential - cell viability (AID 720634; calls by dose curve; further: nearly all actives have a fitted effect of over 20% in size; further: potency means the concentration at half of the fitted maximal effect). The gist of the method:
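Cytotoxicity was measured by ATP quantitation in HepG2 wells that had first been treated with compound for 1 hr and stained with m-MPI dye; CellTiter-Glo incubation was 30 min at room temperature.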

Assay [5] can be described thus: qHTS assay for small molecule disruptors of the mitochondrial membrane potential (AID 720635). Summed up: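 HepG2 cells (2,000/well) attached overnight at 37C, then took compound for 1 hr at 37C, 5% CO2. Mito-MPS dye was added for 30 min; fluorescence was read at 490/535 nm (monomers) and 540/590 nm (aggregates).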
The nature of assay [6]: qHTS assay to test for compound auto fluorescence at 590 nm (red) in HepG2 cells (AID 720674). The gist of the method: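 Intrinsic compound fluorescence in the red window (Ex/Em 540/590 nm) is measured in attached HepG2 cells exposed for 1 hr, DMSO vehicle as baseline, benchmarked to Rose Bengal sodium.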
Assay [7] can be described thus: qHTS assay to test for compound auto fluorescence at 535 nm (green) in HepG2 cells (AID 720675).
Assay [8] can be described thus: qHTS assay to test for compound auto fluorescence at 460 nm (blue) in HEK293 cells (AID 720678). The gist of the method: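 Auto fluorescence in the blue band was quantified as triamterene equivalency. HEK293 cells were seeded at 2,000/well, dosed after a 4-5 hr attachment, and kept overnight at 37C before the 405/460 nm reading.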
Assay [9] in a line: qHTS assay to test for compound auto fluorescence at 590 nm (red) in HEK293 cells (AID 720679). Summed up: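 Autofluorescence equivalency to Rose Bengal sodium, 540/590nm, in HEK293 cells exposed overnight to 23 nL compound per well.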
Assay [10] is described as follows: qHTS assay to test for compound auto fluorescence at 535 nm (green) in HEK293 cells (AID 720680).
Assay [11] in a line: qHTS assay to test for compound auto fluorescence at 460 nm (blue) in HEK293 cell free culture (AID 720681). Summed up:
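Test compounds were pinned into cell-free culture medium (DMEM with 10% FBS) and fluorescence was read directly at Ex/Em 405/460 nm. Signals were expressed as fluorescence equivalents of triamterene, with DMSO vehicle as control.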

The nature of assay [12]: qHTS assay to test for compound auto fluorescence at 535 nm (green) in HEK293 cell free culture (AID 720682). The gist of the method:
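Intrinsic compound fluorescence is measured in culture medium containing 10% FBS, with excitation at 485 nm and detection at 535 nm, referenced to fluorescein.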

The nature of assay [13]: qHTS assay to test for compound auto fluorescence at 590 nm (red) in HEK293 cell free culture (AID 720683). The gist of the method: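 Tox21 10K library compounds were pinned into cell-free DMEM with 10% FBS and fluorescence was read at excitation 540 nm. Activity is expressed as Rose Bengal sodium equivalency.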
Assay [14] is described as follows: qHTS assay to test for compound auto fluorescence at 590 nm (red) in HepG2 cell free culture (AID 720684). The gist of the method: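 Ex 540 / Em 590 nm read of compound in cell-free MEM (10% FBS). Rose Bengal sodium reference.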
Assay [15] in a line: qHTS assay to test for compound auto fluorescence at 460 nm (blue) in HepG2 cell free culture (AID 720685). The gist of the method: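 Cell-free plates of MEM plus 10% FBS received 23 nL compound or DMSO vehicle; blue-channel (405/460 nm) intensity scored against triamterene as reference fluorophore.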
Assay [16] in a line: qHTS assay to test for compound auto fluorescence at 535 nm (green) in HepG2 cell free culture (AID 720686).
Assay [17] is described as follows: qHTS assay to test for compound auto fluorescence at 460 nm (blue) in HepG2 cells (AID 720687). Summed up: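 Cells (2,000/well in MEM with 10% FBS) attached overnight at 37 C, then were exposed to compound or DMSO for 1 hr at 37 C, 5% CO2. Fluorescence read at Ex/Em 405/460 nm, expressed as triamterene-equivalent signal.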
Assay [18] is described as follows: qHTS assay for small molecules that induce genotoxicity in human embryonic kidney cells expressing luciferase-tagged ATAD5 (AID 651632). Further: nearly all actives have a fitted effect of over 15% in size. The gist of the method:
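Cells were seeded at 2,000 per well, dosed with compound, and incubated 16 hr at 37C in 5% CO2. Luciferase activity was then quantified after a 30 min room-temperature incubation with Amplite.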

The target in assay [19] is Glucocorticoid receptor (Homo sapiens) (UniProt P04150). Kind of assay: qHTS assay to identify small molecule agonists of the glucocorticoid receptor (GR) signaling pathway (AID 720691; active means well fitted activation curve with a large enough effect in the signal ratio in the repeat runs, not every such curve was filed as active; the % refers to the signal ratio). The gist of the method: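 Steps: seed GR-bla HeLa cells, incubate 4 h at 37 C/5% CO2; pin-transfer DMSO-dissolved compounds; incubate 18 h at 37 C; add LiveBLAzer B/G FRET substrate; after 2 h at room temperature, measure fluorescence.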

For assay [20] the target is unchanged. Kind of assay: qHTS assay to identify small molecule antagonists of the glucocorticoid receptor (GR) signaling pathway (AID 720692; active means well fitted inhibition curve with a large enough effect in the signal ratio in the repeat runs, not every such curve was filed as active; the % refers to the signal ratio). Summed up: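 Antagonism was scored as loss of dexamethasone-driven (5 nM final) reporter signal in HeLa cells bearing a glucocorticoid response element–beta-lactamase construct, after 18 h compound exposure at 37 C and 2 h FRET substrate loading.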

Sequence of Glucocorticoid receptor (Homo sapiens) (P04150 whole entry, looked up): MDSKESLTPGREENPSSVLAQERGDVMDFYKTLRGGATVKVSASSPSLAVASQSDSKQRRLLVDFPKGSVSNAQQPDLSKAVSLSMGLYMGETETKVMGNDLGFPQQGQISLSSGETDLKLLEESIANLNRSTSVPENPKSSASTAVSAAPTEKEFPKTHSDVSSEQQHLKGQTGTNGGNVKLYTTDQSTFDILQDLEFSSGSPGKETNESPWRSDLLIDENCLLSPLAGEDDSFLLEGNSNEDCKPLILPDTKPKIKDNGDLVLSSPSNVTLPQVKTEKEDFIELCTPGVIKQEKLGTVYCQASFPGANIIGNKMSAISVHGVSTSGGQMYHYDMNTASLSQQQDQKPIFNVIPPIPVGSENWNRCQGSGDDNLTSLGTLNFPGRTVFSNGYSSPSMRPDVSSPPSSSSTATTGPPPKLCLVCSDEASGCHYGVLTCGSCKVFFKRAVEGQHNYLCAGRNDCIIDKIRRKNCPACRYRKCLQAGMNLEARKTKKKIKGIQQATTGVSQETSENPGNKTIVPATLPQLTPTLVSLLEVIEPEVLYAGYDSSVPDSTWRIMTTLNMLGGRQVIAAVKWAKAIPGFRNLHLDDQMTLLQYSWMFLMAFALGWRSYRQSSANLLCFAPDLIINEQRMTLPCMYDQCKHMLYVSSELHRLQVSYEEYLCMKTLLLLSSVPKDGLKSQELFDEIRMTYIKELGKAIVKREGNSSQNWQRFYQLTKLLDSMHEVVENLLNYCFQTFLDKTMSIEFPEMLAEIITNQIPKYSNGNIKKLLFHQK

As to `Clc1ccc(Cl)c(Cl)c1`, the Potency entry in [1], in assay [2], in assay [3], in [4] and in assay [5] was “inactive” in each case. The result in assay [6], in [7], in assay [8], in assay [9], in [10] and in assay [11] was inactive. Further, the compound was called inactive in [12], in [13], in [14], in assay [15], in assay [16] and in assay [17].

For `C=CC(C)(CCC=C(C)C)OC(=O)c1ccccc1N` (stereo unspecified), the Potency entry in assay [1], in [2] and in assay [4] was “inactive” each time. The call in [6], in [7], in assay [8], in assay [9], in assay [10] and in [11] was inactive. The result in [12], in assay [13], in assay [14], in assay [15], in assay [16] and in assay [17] was inactive.

With `CCCCNC(=O)OCC#CI`, the Potency in assay [1] is 68.6 µM (active); in assay [2] it was 60.8 µM (active); in assay [4], 8.59 µM (active) and 27.3 µM (active). Moreover, the Potency entry in assay [18] is “inactive”. In addition, the call in assay [6], in [7], in [8], in [9], in assay [10] and in assay [11] was inactive. Besides, the result in [12], in assay [13], in assay [15], in assay [16] and in assay [17] was inactive.

On to `OCC1CO1` (stereo unspecified), for which the Potency entry in [1], in assay [18], in [3], in [5], in [19] and in assay [20] was “inactive” each time. Also, the compound was classed as inactive in assay [7], in [9], in assay [10], in [11], in [12] and in [13]. For the same compound, the outcome in assay [15], in assay [16] and in [17] was inactive.

Consider `CC(C)C1(C)N=C(c2ncccc2C(=O)O)NC1=O` (stereo unspecified), for which the Potency entry in [1], in [18], in assay [2], in [3], in assay [19] and in assay [20] was “inactive” throughout. The call in assay [6], in assay [7], in assay [9], in [10], in assay [11] and in [12] was inactive. For the same compound, the result in assay [14], in assay [15], in [16] and in assay [17] was inactive.

`C[C@H](N)[C@H](O)c1ccc(O)c(O)c1`: the Potency result in assay [1], in assay [18], in [3] and in assay [4] was “inactive” each time. Also, the compound was called inactive in assay [6], in assay [7], in assay [8], in [9], in assay [10] and in assay [11]. Also, the compound was called inactive in assay [12], in assay [13], in assay [14], in assay [15], in assay [16] and in [17].

`FC(F)OC(F)(F)C(F)Cl` (stereo unspecified): the Potency result in assay [1], in assay [2], in [3], in assay [4], in assay [5] and in assay [19] was “inactive” throughout. For the same compound, the Potency result in assay [20] was “inactive”. Further, the compound was classed as inactive in assay [6], in [7], in assay [8], in assay [9], in assay [10] and in assay [11]. Moreover, the call in [12], in assay [15], in [16] and in assay [17] was inactive.

For `O=C=NC1CCCCC1`, the Potency result in assay [1], in [2], in assay [3], in assay [19] and in assay [20] was “inactive” throughout. The call in assay [6], in assay [7], in assay [8], in [9], in assay [10] and in assay [11] was inactive. Moreover, the call in assay [12], in assay [13], in assay [14], in assay [15], in assay [16] and in [17] was inactive.

For `COC(=O)C1(O)c2ccccc2-c2ccccc21`, the Potency result in [1], in [18], in assay [3], in assay [4], in assay [19] and in [20] was “inactive” each time. The compound was classed as inactive in [6], in assay [7], in assay [8], in assay [9], in assay [10] and in [11]. For the same compound, the compound was classed as inactive in [12], in assay [13], in assay [14], in [15], in assay [16] and in assay [17].
